Screening data: PubChem BioAssay, National Center for Advancing Translational Sciences (NCATS)
Sampled rows, rich in hits. Any-hit rate of the full collection: about 0.8%.
TRHR enhancer: qHTS for Small Molecule Agonists and Allosteric Enhancers of Human TRH Receptor: Primary Screen for Enhancers | 0.66% of 360,000 active | enhancement, % at 2 µM | TRHR cells, fluo-8 calcium fluorescence, EC20 TRH enhancement | AID 493056, 2011; in the data active = enhancement above about 30%; note: 0% is about no effect
Target sequence (P34981 whole entry, looked up): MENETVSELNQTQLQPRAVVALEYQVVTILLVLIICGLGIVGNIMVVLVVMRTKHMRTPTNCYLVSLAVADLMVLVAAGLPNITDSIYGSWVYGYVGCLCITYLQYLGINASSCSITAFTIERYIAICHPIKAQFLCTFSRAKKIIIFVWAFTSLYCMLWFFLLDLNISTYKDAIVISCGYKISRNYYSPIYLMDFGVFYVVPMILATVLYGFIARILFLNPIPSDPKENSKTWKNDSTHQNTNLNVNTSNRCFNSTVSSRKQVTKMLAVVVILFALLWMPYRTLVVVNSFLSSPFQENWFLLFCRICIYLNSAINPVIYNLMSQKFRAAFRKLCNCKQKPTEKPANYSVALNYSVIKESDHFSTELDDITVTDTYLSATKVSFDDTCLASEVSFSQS
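Enhancer read-out: after compound pinning and an initial kinetic agonist-mode read, an EC20 of TRH (10 nM final) was injected and fluo-8 calcium signal (Ex 480/Em 530) followed at 1 s/cycle for 100 cycles in TRHR-expressing cells.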
TRPML1 ag: qHTS for Agonists of the Human Mucolipin Transient Receptor Potential 1 (TRPML1); 0.12% of 410,000 active; TRPML1-expressing cells, Ca2+ dye fluorescence, FDSS; activation, % (concentration not given with the values); Mucolipin-1 (Homo sapiens), Q9GZU1; AID 624414, 2012; in the data active = activation above about 50%; inconclusive = mostly about 30% to 49%; note: 0% is about no effect
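TRPML1-DL cells, Tet-induced overnight (~16 h, 37 degrees C), loaded 45-90 min at room temperature with Ca8 no-wash calcium dye plus quencher. FDSS fluorescence: 10 s baseline, compound pin-transfer, 110 s agonist read, then EC80 54-4 (4uM final) and 110 s antagonist read.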
TRHR ag: qHTS for Small Molecule Agonists and Allosteric Enhancers of Human TRH Receptor: Primary Screen for Agonists | Thyrotropin-releasing hormone receptor (Homo sapiens), P34981 | TRHR cells, calcium flux fluo-8, FDSS agonist mode | activation, % at 2 µM | 0.18% of 360,000 active; in the data active = activation above about 30%; note: 0% is about no effect
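Steps: seed TRHR cells overnight; add fluo-8 no-wash Ca dye, RT 30 min–1.5 h; record 10 s baseline; pin-transfer compounds; monitor fluorescence 1 cycle/s for the agonist window. Calcium increases flag candidate agonists.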
Glioma ERSR ind: qHTS for Inducers of the Endoplasmic Reticulum Stress Response (ERSR) in Human Glioma: qHTS; U87-MG GRP78 promoter luciferase reporter, 16 h; Potency, µM, without a hit: at the highest dose activation, most hits filed as activators; 0.02% of 420,000 active; active = well fitted activation curve with a large enough effect; inconclusive = small, poorly fitted or top-dose-only effect; inactive = no such curve, though single readings can be large or run the other way; note: potency is the fitted concentration of half-maximal effect; series mostly up to about 76 µM; % of control where 0% means no effect; nearly all actives have a fitted effect of over 35% in size
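Stably transfected U87-MG glioma cells carrying a GRP78-based luciferase sensor; 16 h compound incubation. Luminescence end-point read 10 min after Bright-Glo addition at room temperature.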
TRPML1 inh: qHTS for Inhibitors of the Human Mucolipin Transient Receptor Potential 1 (TRPML1); activity change, negative = inhibition, % (concentration not given with the values); 0.02% of 390,000 active; TRPML1-inducible cells, Ca2+ dye fluorescence, FDSS; active compounds read low; inhibition of EC80 agonist-evoked calcium signal; Mucolipin-1 (Homo sapiens), Q9GZU1; in the data active = activity change below about -50%; inconclusive = between about -30% and that limit;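 note: stimulus is agonist 54-4 at its EC80 concentration; % is set by controls: 0 for no effect and ±100 for the full control effect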
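Calcium fluorescence in TRPML1-DL cells induced overnight with Tet: a 110 s read after compound pin addition, then a 110 s antagonist read after challenge with 54-4 at 4 uM final (EC80).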
The depositor's hits bear a star; ? = inconclusive; nt = not tested or not shown; ! = not confirmed by another sample.

SMILES	TRHR enhancer	TRPML1 ag	TRHR ag	Glioma ERSR ind	TRPML1 inh
O=C(C1=C[C@H](C2CC2)C[C@H](OCc2ccc(CO)cc2)O1)N1CCOCC1	0.9	-0.3	-0.1	2.1%	15.8
O=C(Nc1cccnc1)c1ccc(Oc2ccccc2)cc1	34.3*	3.7	-0.4	-7.6%	-9.6
O=c1cc(O)c2c(=O)[nH]c(=O)n(-c3ccccc3)c2[nH]1	33.0*	-0.2	0.5	-6.1%	-9.9
CCn1c(-c2ccccc2F)nc2cc(NC(C)=O)cc(C(=O)N(C)Cc3ccccn3)c21	nt	nt	nt	-4.5%	nt
Cc1cc(NC(=O)c2c(Cl)cccc2Cl)no1	30.4*	1.6	-0.8	-4.4%	-11.8
COc1ccc(CNC(=O)c2ccc(NC(=O)C3=CSCCO3)cc2)cc1	34.4*	0.5	-0.6	2.7%	-4.7
CN1CCc2nc3sc(C(=O)Nc4c(F)cccc4F)c(N)c3cc2C1	23.3	0.4	0.0	-1.3%	9.8
CCc1ccc(-c2cc(C(=O)N/N=C/c3c[nH]c4ccccc34)[nH]n2)cc1	35.5*	0.6	-0.3	-3.9%	4.7
COC(=O)c1cccc(C(=O)NCc2nc(-c3cccc(NC(=O)c4ccoc4C)c3)oc2C)c1	nt	nt	nt	-1.9%	nt
Cc1cc(OC(=O)c2cccs2)ccc1C(C)C	8.0	-0.4	0.0	-3.4%	-15.4
CCc1nc(N2CCC3(CC2)OCCO3)c2nnn(Cc3ccccc3)c2n1	37.1*	5.9	0.6	-1.8%	46.4
O=C(O)c1ccc(S(=O)(=O)NCc2cccnc2)cc1	35.4*	-1.5	0.3	1.0%	11.1
COc1ccc(NC(=O)c2cc3c(s2)-c2c(C)cccc2OC3)cc1Cl	49.7*	0.5	0.6	-4.9%	-0.8
Cc1cc(C)cc(NC(=O)c2sc3nc(-c4cc5ccccc5oc4=O)[nH]c(=O)c3c2C)c1	-3.6	0.4	0.4	-4.2%	-50.1*
O=C1/C(=C\c2cc([N+](=O)[O-])ccc2O)SC(=S)N1Cc1ccc(Cl)cc1	7.8	?	120.2*	-4.8%	-5.9
Cc1ccc(CC(NC(=O)c2ccccc2)C(=O)NC(CC(C)C)C(=O)O)cc1 (configuration not stated)	-7.0	-0.9	0.3	0.7%	-1.8
CCOc1cc(/C=C2\SC(=S)N(C(C(=O)O)c3ccccc3)C2=O)ccc1O (configuration not stated)	2.2	nt	-0.7	-3.1%	nt
CN(C)c1ccc(/C=C(\C#N)c2nc3ccccc3c(=O)[nH]2)cc1	-0.9	3.6	37.6*	2.6%	-5.1
CCOC(=O)c1c(C)c(C(=O)NCc2cccs2)c(C)n1C	3.0	0.4	-0.5	-3.3%	-56.7*
Cc1ccc(NC(=O)C2CSC3(C)CCC(=O)N23)cc1S(=O)(=O)N1CCOCC1 (configuration not stated)	8.6	0.0	0.2	-4.3%	2.7
C=CCC1[C@H](C)[C@H]2[C@@H]3CC[C@@H](C3)[C@H]2CN1S(=O)(=O)c1ccc(C)cc1 (some centres not stated)	nt	54.0*	nt	-1.8%	-12.8
Cn1c(SCC2CCCO2)nnc1C1CCN(Cc2ccccc2O)CC1 (configuration not stated)	nt	nt	nt	-2.1%	nt
Cc1cc(C(=O)NCc2nc(-c3ccccc3NC(=O)C3CCCO3)oc2C)nc(C)n1 (configuration not stated)	nt	nt	nt	-6.2%	nt
CCOC(=O)N1CCN(C(=O)c2ccc(N3CCCC3=O)cc2)CC1	-0.1	-0.9	0.7	-1.6%	0.8
CCc1cc2c(COC(=O)c3c(C)noc3C)cc(=O)oc2cc1O	33.4*	1.4	-0.9	?	-7.5
SMILES	TRHR enhancer	TRPML1 ag	TRHR ag	Glioma ERSR ind	TRPML1 inh
Nc1ccc(Sc2cnn(-c3ccccc3)c(=O)c2Cl)cc1	36.5*	0.5	-2.2	2.0%	-2.0
COc1cccc(C2Nc3ccccc3NC3=C2C(=O)CC(C)(C)C3)c1OC (configuration not stated)	34.7*	-0.4	0.7	-3.9%	-0.9
CCOC(=O)c1cnc2c(-c3ccccc3)cnn2c1N	-8.4	0.4	0.0	2.6%	-4.6
COC(=O)[C@@H]1CCCN1Cc1ccc2c(c1)CN(Cc1ccc(OC)c(C)c1)CCO2	nt	nt	nt	-0.8%	nt
Fc1cccc(Cl)c1-c1nnc2ccc3ccccc3n12	-1.6	0.8	-1.0	1.4%	-3.4
O=c1[nH]c(/C=C/c2ccc(Br)cc2)nc2ccccc12	-1.4	1.0	0.8	1.4%	5.2
CCCOc1ccc(/C=c2\sc3nc(-c4ccco4)nn3c2=O)cc1OCC	2.6	0.5	-0.1	-2.6%	-0.9
Cc1ccc(N2C(=O)c3cccc4c(C(=O)O)ccc(c34)C2=O)cc1	-1.7	nt	0.5	nt	nt
CCC(CO)Oc1cc(NC(=O)c2ccc(OC)cc2)c2ncn(C(C)C)c2c1 (configuration not stated)	nt	0.0	nt	-3.3%	-57.4*
Cc1cnc(C(=O)OCC(=O)Nc2cc(-c3ccccc3)nn2-c2ccccc2)cn1	32.0*	2.1	0.0	-5.4%	-20.6
COc1cccc2c1C(=O)/C(=C\c1ccc(N(C)C)cc1)C2	nt	62.1*	nt	0.2%	nt
O=C(O)c1cc([N+](=O)[O-])ccc1NCCCc1ccccc1	nt	1.5	nt	28.2µM*!	-2.6
Cc1cc(C)n(CC(O)COc2ccc(C(C)C)c(C)c2)n1 (configuration not stated)	33.7*	-0.7	-2.9	5.4%	-8.9
Cc1cc(OCC(=O)N[C@@H](CSCc2ccccc2)C(=O)O)c2c(C)c(C)c(=O)oc2c1	40.8*	nt	-0.1	-0.1%	nt
CC(=O)c1c(C)n(C)c2ccc(OC(=O)c3ccco3)cc12	0.4	0.5	-1.6	-6.2%	-4.8
N#Cc1nc(NCC(F)F)c2ncn(-c3cccc(Cl)c3)c2n1	-0.4	nt	0.4	nt	nt
COc1ccc(CCNC(=O)c2cccc(-n3cnnn3)c2)cc1	nt	0.9	nt	0.9%	0.1
CCCc1cc(=O)oc2cc(C)c3c(-c4ccccc4)coc3c12	49.2*	1.1	0.3	1.2%	1.0
Cn1c(N)c(-c2ccccc2)c2ccc([N+](=O)[O-])cc2c1=O	2.3	83.3*	-1.8	-6.2%	-2.6
CC(C)CSC1=NSC2=NC(=O)/C(=C\c3ccccc3)C(=N)N12	-2.4	-0.2	0.2	-4.0%	15.2
COc1ccc(C(=O)NC2(C(F)(F)F)C(=O)NC(C)=C2C#N)cc1OC (configuration not stated)	-3.9	-0.5	0.5	-3.8%	-15.1
